Laboratory results taken from PubChem BioAssay AID1159580 (chemical genetic matrix, 2015).
Where “and” joins values, the source holds several entries; their conditions need not be identical. Equal entries are not always repeated. Hit rate of the full screen: of about 5,500 compounds, about 2,000 (36%) were called active. Not shown: some 18% with an inconclusive outcome. No stated cut-off is given here; in the data, active means normalized growth mostly below about 0.91 (no sharp cut-off); inconclusive means no clear call, values can overlap the other calls; inactive means mostly above about 0.92. The list shows a part of the results.

Experiment: chemical genetic growth profiling, strain panel (AID 1159580);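 further: tested at 20 µM; growth read once vehicle control cultures reached saturation at 30 °C; 1 = growth at the plate median or of vehicle wells; lower values mean less growth of the strain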
Conditions: growth OD

Measured: normalized growth

CC(C)[N+](C)(CCOC(=O)C1c2ccccc2Oc2ccccc21)C(C)C
inactive: S. cerevisiae deletion strains, locus YJR075W, strain HOC1, active compounds read low 1.02 | S. cerevisiae deletion strains, locus YKL009W, strain mrt4, active compounds read low 1.02 | S. cerevisiae deletion strains, locus YKL068W, active compounds read low 1.01 | S. cerevisiae deletion strains, locus YKL085W, strain MDH1 (second series), active compounds read low 1.01 | S. cerevisiae deletion strains, locus YKL085W, strain MDH1, active compounds read low 1.01 | S. cerevisiae deletion strains, locus YKL160W, strain elf1, active compounds read low 1.04 | S. cerevisiae deletion strains, locus YKL190W, strain CNB1, active compounds read low 1.02 | S. cerevisiae deletion strains, locus YKR001C, strain vps1, active compounds read low 1.01 | S. cerevisiae deletion strains, locus YKR026C, strain gcn3, active compounds read low 0.997 | S. cerevisiae deletion strains, locus YKR091W, strain srl3, active compounds read low 0.994 | S. cerevisiae deletion strains, locus YLL001W, strain dnm1, active compounds read low 1.01 | S. cerevisiae deletion strains, locus YLL026W, active compounds read low 1.02 | S. cerevisiae deletion strains, locus YLL041C, strain sdh2, active compounds read low 1 | S. cerevisiae deletion strains, locus YLR027C, strain aat2, active compounds read low 1 | S. cerevisiae deletion strains, locus YLR039C, strain RIC1, active compounds read low 1.05 | S. cerevisiae deletion strains, locus YLR058C, strain SHM2, active compounds read low 1.01 | S. cerevisiae deletion strains, locus YLR102C, strain apc9, active compounds read low 1 | S. cerevisiae deletion strains, locus YLR113W, strain HOG1, active compounds read low 1.02 | S. cerevisiae deletion strains, locus YLR221C, strain rsa3, active compounds read low 0.996 | S. cerevisiae deletion strains, locus YLR258W, strain gsy2, active compounds read low 1.02 | S. cerevisiae deletion strains, locus YLR262C, strain YPT6 (second series), active compounds read low 1 | S. cerevisiae deletion strains, locus YLR262C, strain YPT6, active compounds read low 1.07 | S. cerevisiae deletion strains, locus YLR268W, strain sec22, active compounds read low 1.02 | S. cerevisiae deletion strains, locus YLR320W, strain mms22, active compounds read low 0.985 | S. cerevisiae deletion strains, locus YLR330W, strain CHS5, active compounds read low 1 | S. cerevisiae deletion strains, locus YLR342W, strain FKS1 (second series), active compounds read low 1.02 | S. cerevisiae deletion strains, locus YLR342W, strain FKS1, active compounds read low 1.02 | S. cerevisiae deletion strains, locus YLR357W, strain rsc2, active compounds read low 1.02 | S. cerevisiae deletion strains, locus YLR370C, strain arc18, active compounds read low 1.01 | S. cerevisiae deletion strains, locus YLR371W, strain rom2, active compounds read low 1.01 | S. cerevisiae deletion strains, locus YLR384C, strain iki3, active compounds read low 1.02 | S. cerevisiae deletion strains, locus YLR418C, strain cdc73, active compounds read low 1.02 | S. cerevisiae deletion strains, locus YML016C, strain PPZ1, active compounds read low 1 | S. cerevisiae deletion strains, locus YML032C, strain rad52, active compounds read low 1.01 | S. cerevisiae deletion strains, locus YML120C, strain ndi1, active compounds read low 1.01 | S. cerevisiae deletion strains, locus YML124C, strain tub3, active compounds read low 1.01 | S. cerevisiae deletion strains, locus YMR058W, strain fet3, active compounds read low 1 | S. cerevisiae deletion strains, locus YMR078C, strain ctf18, active compounds read low 1 | S. cerevisiae deletion strains, locus YMR125W, strain sto1, active compounds read low 1 | S. cerevisiae deletion strains, locus YMR129W, active compounds read low 1.01 | S. cerevisiae deletion strains, locus YMR205C, strain PFK2, active compounds read low 0.998 | S. cerevisiae deletion strains, locus YMR223W, strain ubp8, active compounds read low 0.994 | S. cerevisiae deletion strains, locus YMR231W, strain pep5, active compounds read low 1.01 | S. cerevisiae deletion strains, locus YMR307W, strain GAS1, active compounds read low 1.01 and 1.02 | S. cerevisiae deletion strains, locus YNL067W, strain RPL9B, active compounds read low 1.01 | S. cerevisiae deletion strains, locus YNL071W, strain lat1, active compounds read low 1.01 | S. cerevisiae deletion strains, locus YNL128W, strain TEP1, active compounds read low 1.02 | S. cerevisiae deletion strains, locus YNL153C, strain GIM3, active compounds read low 1.01 and 0.989 | S. cerevisiae deletion strains, locus YNL175C, strain NOP13, active compounds read low 1.02 | S. cerevisiae deletion strains, locus YNL183C, strain NPR1, active compounds read low 0.971 | S. cerevisiae deletion strains, locus YNL197C, strain WHI3, active compounds read low 0.999 | S. cerevisiae deletion strains, locus YNL209W, strain ssb2, active compounds read low 1.01 | S. cerevisiae deletion strains, locus YNL224C, strain SQS1, active compounds read low 1 | S. cerevisiae deletion strains, locus YNL233W, strain BNI4, active compounds read low 1.01 | S. cerevisiae deletion strains, locus YNL248C, strain rpa49, active compounds read low 1.04 | S. cerevisiae deletion strains, locus YNL250W, strain rad50, active compounds read low 1.02 | S. cerevisiae deletion strains, locus YNL271C, strain bni1, active compounds read low 1.01 | S. cerevisiae deletion strains, locus YNL298W, strain CLA4, active compounds read low 1.03 | S. cerevisiae deletion strains, locus YNL307C, strain MCK1, active compounds read low 1 | S. cerevisiae deletion strains, locus YNL322C, strain KRE1 (second series), active compounds read low 1.02 | S. cerevisiae deletion strains, locus YNR049C, strain mso1, active compounds read low 1.01 | S. cerevisiae deletion strains, locus YNR052C, strain pop2, active compounds read low 1.01 | S. cerevisiae deletion strains, locus YOL006C, strain TOP1, active compounds read low 1 | S. cerevisiae deletion strains, locus YOL012C, strain htz1 0.959 | S. cerevisiae deletion strains, locus YOL147C, strain pex11, active compounds read low 1.01 | S. cerevisiae deletion strains, locus YOR001W, strain rrp6, active compounds read low 0.976 | S. cerevisiae deletion strains, locus YOR061W, strain CKA2, active compounds read low 1.01 | S. cerevisiae deletion strains, locus YOR069W, strain VPS5, active compounds read low 1 | S. cerevisiae deletion strains, locus YOR070C, strain gyp1, active compounds read low 1.01 | S. cerevisiae deletion strains, locus YOR080W, strain dia2, active compounds read low 1.01 | S. cerevisiae deletion strains, locus YOR083W, strain WHI5 (second series), active compounds read low 1.01 | S. cerevisiae deletion strains, locus YOR083W, strain WHI5, active compounds read low 0.979 | S. cerevisiae deletion strains, locus YOR106W, strain vam3, active compounds read low 1.03 | S. cerevisiae deletion strains, locus YOR136W, strain idh2, active compounds read low 1 | S. cerevisiae deletion strains, locus YOR144C, strain elg1, active compounds read low 1 | S. cerevisiae deletion strains, locus YOR184W, strain ser1, active compounds read low 1.01 | S. cerevisiae deletion strains, locus YOR231W, strain MKK1, active compounds read low 0.991 | S. cerevisiae deletion strains, locus YOR265W, strain rbl2, active compounds read low 1 | S. cerevisiae deletion strains, locus YOR270C, strain vph1, active compounds read low 1.04 | S. cerevisiae deletion strains, locus YOR290C, strain snf2, active compounds read low 1.02 | S. cerevisiae deletion strains, locus YOR316C, strain cot1, active compounds read low 1.01 | S. cerevisiae deletion strains, locus YPL051W, strain arl3, active compounds read low 1.02 | S. cerevisiae deletion strains, locus YPL055C, strain LGE1, active compounds read low 1.01 | S. cerevisiae deletion strains, locus YPL078C, strain atp4, active compounds read low 1.02 | S. cerevisiae deletion strains, locus YPL106C, strain sse1, active compounds read low 1.01 | S. cerevisiae deletion strains, locus YPL240C, strain hsp82, active compounds read low 1.01 | S. cerevisiae deletion strains, locus YPL241C, strain CIN2, active compounds read low 1.01 | S. cerevisiae deletion strains, locus YPL256C, strain CLN2, active compounds read low 1.06 | S. cerevisiae deletion strains, locus YPR119W, strain clb2, active compounds read low 0.996 | S. cerevisiae deletion strains, locus YPR141C, strain kar3, active compounds read low 1.01 | S. cerevisiae deletion strains, locus YPR163C, strain tif3, active compounds read low 1 | S. cerevisiae deletion strains, locus YPR167C, strain met16, active compounds read low 1 | S. cerevisiae deletion strains, strain wtn01, active compounds read low 1.01 | S. cerevisiae strains, strain wild type, active compounds read low 1
